PubChem BioAssay (Tox21)
Values joined by “and” are separate entries in the source; they are usually repeats but may differ in a detail not shown here. Equal values may be shown once. Records with an inconclusive call do not appear. Where a structure was tested more than once in an assay, its records may differ in their call. Active and inactive are the calls of the source. The call rests on the fitted dose curve.

What was measured:
[1] = target: Acetylcholinesterase (Homo sapiens) (UniProt P22303); test: Acetylcholinesterase (AChE) small molecule antagonists: colormetric cell-based qHTS assay (AID 1347395); further: nearly all actives have a fitted effect of over 30% in size; further: potency means the concentration at half of the fitted maximal effect
Method in brief: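 In this cell-based qHTS, attached SH-SY5Y cells were treated with test chemicals for 30 min, after which acetylthiocholine hydrolysis was followed by DTNB colour development over 90 min at 37 C.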

[2] = target: Acetylcholinesterase (Homo sapiens) (UniProt P22303); test: Acetylcholinesterase (AChE) small molecule antagonists: enzyme-based qHTS assay (AID 1347397); details: Potency: AChE enzyme activity inhibition; outcome: AChE enzyme activity inhibition; further: nearly all actives have a fitted effect of over 55% in size; further: potency means the concentration at half of the fitted maximal effect
Method in brief: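 Colorimetric DTNB read-out of thiocholine released from acetylthiocholine by recombinant human AChE (50 mU/mL as dispensed). Compounds were preincubated 30 min at RT before substrate/DTNB addition, with a 10 min RT reaction.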

[3] = target: Acetylcholinesterase (Homo sapiens) (UniProt P22303); test: Acetylcholinesterase (AChE) small molecule antagonists: fluorescence cell-based qHTS assay (AID 1347398); details: Potency: AChE activity; outcome: AChE activity; further: nearly all actives have a fitted effect of over 50% in size; further: potency means the concentration at half of the fitted maximal effect
Method in brief: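 SH-SY5Y, 2,000 cells/well, attached overnight; cmpd 30 min 37 C; acetylthiocholine/Thiolite Green cocktail 40 min RT; fluorescence Ex/Em 490/520 nm.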

[4] = target: Acetylcholinesterase (Homo sapiens) (UniProt P22303); test: Acetylcholinesterase (AChE) small molecule antagonists: enzyme-based qHTS assay with human liver microsomes (AID 1347399); details: Potency: qHTS inhibition; outcome: qHTS inhibition; further: nearly all actives have a fitted effect of over 60% in size
Method in brief: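 Recombinant human AChE (50 mU/mL in the enzyme mix) and human liver microsomes (0.25 mg/mL final) were preincubated with compound and NADPH (0.25 mg/mL final) for 30 min at 37 C. Acetylthiocholine/DTNB was then added; thiocholine was read colorimetrically after 10 min at room temperature.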

Measured: Potency

Chain of Acetylcholinesterase (Homo sapiens) (P22303 whole entry, looked up): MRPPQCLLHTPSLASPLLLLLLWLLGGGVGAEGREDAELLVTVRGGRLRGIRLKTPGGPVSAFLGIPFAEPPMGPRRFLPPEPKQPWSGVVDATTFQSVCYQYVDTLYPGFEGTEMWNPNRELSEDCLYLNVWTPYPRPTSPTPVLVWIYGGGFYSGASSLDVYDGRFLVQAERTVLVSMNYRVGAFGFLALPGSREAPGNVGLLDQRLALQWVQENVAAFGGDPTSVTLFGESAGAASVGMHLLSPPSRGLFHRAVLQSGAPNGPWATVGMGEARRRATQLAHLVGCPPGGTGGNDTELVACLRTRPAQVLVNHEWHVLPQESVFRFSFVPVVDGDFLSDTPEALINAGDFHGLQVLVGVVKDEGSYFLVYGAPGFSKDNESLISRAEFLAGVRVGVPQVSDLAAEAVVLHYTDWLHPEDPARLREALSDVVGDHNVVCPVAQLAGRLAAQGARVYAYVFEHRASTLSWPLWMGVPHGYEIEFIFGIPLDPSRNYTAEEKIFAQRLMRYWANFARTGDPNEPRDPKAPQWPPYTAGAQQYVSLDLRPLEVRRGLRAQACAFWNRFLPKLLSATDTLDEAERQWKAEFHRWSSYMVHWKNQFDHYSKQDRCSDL

O=c1cc(O)c(Cl)c[nH]1
inactive: all assays above

CCCOCCOCCOCCO
inactive: all assays above

Nc1cc([N+](=O)[O-])ccc1Cl
inactive: all assays above

O=C(CCCN1CCC(O)(c2ccc(Br)cc2)CC1)c1ccc(F)cc1
inactive: all assays above

CC(=O)C1=C(C)[C@@H]2C[C@@]3(C1)[C@H](C)CC[C@H]3C2(C)C
inactive: all assays above

O=C1Nc2ccccc2C1=O
inactive: all assays above

OC(Cn1cncn1)(Cn1cncn1)c1ccc(F)cc1F
inactive: all assays above

CNCCC(Oc1ccccc1OC)c1ccccc1 (stereo not given)
inactive: all assays above

O=c1cc(-c2ccccc2)oc2ccccc12
inactive: all assays above

CNCC[C@@H](Oc1ccccc1C)c1ccccc1
inactive: all assays above

Clc1ccc2cc3ccccc3cc2c1
inactive: all assays above

CCCCC(CC)COC(=O)COc1ccc(Cl)cc1Cl (stereo not given)
inactive: all assays above

CO/N=C(/C(=O)N[C@@H]1C(=O)N2C(C(=O)O)=C(COC(N)=O)CS[C@H]12)c1ccco1
inactive: all assays above

COc1cc2c(cc1OC)-c1cc(=Nc3c(C)cc(C)cc3C)n(C)c(=O)n1CC2
inactive: all assays above

CC(C)(c1ccccc1)c1ccc(Nc2ccc(C(C)(C)c3ccccc3)cc2)cc1
inactive: all assays above

CCCCCC=O
inactive: all assays above

NC1CCCCC1
inactive: all assays above

Cc1ccc(C)c(OCCCC(C)(C)C(=O)O)c1
inactive: all assays above

CC(=O)N(CC(O)CO)c1c(I)c(C(=O)NCC(O)CO)c(I)c(C(=O)NCC(O)CO)c1I (stereo not given)
inactive: all assays above

Cc1c(Cl)cccc1[N+](=O)[O-]
inactive: all assays above

NCCOCCOCCN
inactive: all assays above

CC(=O)Nc1ccc(N)cc1
inactive: all assays above

O=Cc1ccccc1O
35.6 µM (active) and inactive: [3]
inactive: all other assays above

C=C(C)C(=O)OCCNC(C)(C)C
inactive: all assays above

CCCCCCCCC(=O)OCC
inactive: all assays above

CCCCCCCCCCCC[N+](C)(C)CC(=O)[O-]
inactive: all assays above

CC1=NN(c2ccc(C(=O)O)cc2)C(=O)C1
inactive: all assays above

O=c1[nH]sc2cc(Cl)ccc12
inactive: all assays above

O=C(O)c1cccc(O)c1
inactive: all assays above

Cc1cc(CCC(=O)OCCOCCOCCOC(=O)CCc2cc(C)c(O)c(C(C)(C)C)c2)cc(C(C)(C)C)c1O
inactive: all assays above

S=C1NC=NC2N=CNC12 (stereo not given)
inactive: all assays above

NC(N)=NC(=O)c1nc(Cl)c(N)nc1N
active: [1] 35.8 µM and 32.9 µM and 27.5 µM | [3] 12.7 µM and 32.9 µM
inactive: [2] | [4]

Cc1c(NC(=O)c2cccnc2)c(=O)n(-c2ccccc2)n1C
inactive: all assays above

c1cc(CCCc2ccncc2)ccn1
inactive: all assays above

Nc1ccc(S(=O)(=O)NC(=O)c2ccccc2)cc1
inactive: all assays above

c1ccc2c(c1)ccc1ccccc12
inactive: all assays above

CC(=O)OCC(C)C
inactive: all assays above

CCCCCCOC(C)=O
inactive: all assays above

CC(C)OC(=O)c1ccccc1
inactive: all assays above

c1ccc(Nc2cccc3ccccc23)cc1
inactive: all assays above

CN(C/C=C/C#CC(C)(C)C)Cc1cccc2ccccc12
inactive: all assays above

CCC(CC)Nc1ccc(C)c(C)c1
inactive: all assays above

O=C(OCCCCCOC(=O)c1ccccc1)c1ccccc1
inactive: all assays above

CC(C)c1ccc2ncccc2c1
inactive: all assays above

CCCCC(CC)CN=C(N)NC(N)=NCCCCCCN=C(N)NC(N)=NCC(CC)CCCC (stereo not given)
inactive: [1] | [4]
active: [2] 17.4 µM | [3] 13.8 µM

CCC(=O)O[C@]1(C(=O)SCF)[C@H](C)C[C@H]2[C@@H]3C[C@H](F)C4=CC(=O)C=C[C@]4(C)[C@@]3(F)[C@@H](O)C[C@@]21C
inactive: all assays above

O=C(CC(C(=O)OC1CCCCC1)S(=O)(=O)O)OC1CCCCC1 (stereo not given)
inactive: all assays above

O=c1[nH]c2ccc(Cl)cc2o1
inactive: all assays above

O=C(O)c1cc(=O)[nH]c(=O)[nH]1
inactive: all assays above

O=C(O)c1cc(Cl)cc(Cl)c1O
inactive: all assays above

CC(CCO)CCCC(C)(C)O (stereo not given)
inactive: all assays above

O=C1NCN(c2ccccc2)C12CCN(CCCC(c1ccc(F)cc1)c1ccc(F)cc1)CC2
inactive: all assays above

CO/N=C(\C(=O)O)c1csc(NC(=O)CCl)n1
inactive: all assays above

O=CC1CC=CCC1 (stereo not given)
inactive: all assays above

COc1ccc(S(=O)(=O)N2C(=O)[C@@](c3ccccc3OC)(N3C[C@H](O)C[C@H]3C(=O)N(C)C)c3cc(Cl)ccc32)c(OC)c1
inactive: all assays above

O=C(O)c1ccccc1[N+](=O)[O-]
inactive: all assays above

CC(=O)NCCCS(=O)(=O)O
inactive: all assays above

CCN(CC)c1ccc(C=O)c(O)c1
inactive: [2] | [4]
active: [1] 39.9 µM | [3] 35.6 µM

Nc1cc(Cl)c(N)c(Cl)c1
55.9 µM (active) and inactive: [3]
inactive: [2] | [4]
79 µM (active) and inactive: [1]

C1COCCN1
inactive: all assays above
